Inconclusive results are not listed. Values without a mark were called inactive. Calls of active or inactive are those of the source. Calls follow the shape of the full dose curve.
% is scaled to controls: 0 for no effect and ±100 for the full control effect.

This test can be described thus: qHTS assay to identify small molecule agonists of the NFkB signaling pathway - cell viability counter screen (AID 1159515). Also: nearly all actives have a fitted effect of over 55% in size. As to conditions: NFkB-bla ME-180 viability, CellTiter-Glo luminescence, 5 h; series mostly up to 61 µM. The source says: National Center for Advancing Translational Sciences [NCATS]
NIH Chemical Genomics Center [NCGC]
U.S. Environmental Protection Agency [EPA]
National Institutes of Environmental Health Sciences [NIEHS]
National Toxicology Program [NTP]
U.S. Food and Drug Administration [FDA]
Transcription factors and their stimulated target gene expression play pivotal roles across many cellular processes including responses to environmental stimuli. Proper regulation of associated pathways is critical to maintain cell health and function. Constitutive activation of transcription factor pathways has been implicated in tumors as it may block cellular functions such as apoptosis and lead to invasion and metastasis. One important transcription factor that stimulates gene expression in response to cytokines, UV radiation, and other stimuli is nuclear factor-kappa B (NFkB). To measure activation of the NFkB pathway, the CellSensor NFkB-bla ME-180 cell line (Life Technologies, Carlsbad, CA) that stably expresses beta-lactamase reporter gene under the regulation of a NF-kB response element was used. This assay allows measurement of the NFkB pathway activity induced by compounds in a ME-180 cell line. This system quantitates NF-kB activity using a FRET-based assay system where beta-lactamase expression disrupts FRET, allowing for fluorescent measurement of activity. This cell line has been used to screen the Tox21 10K compound library and to identify compounds that induce the NFkB pathway activity. The cytotoxicity of the Tox21 compound library against the NFkB-bla ME-180 cell line was tested in parallel by measuring cell viability using the CellTiter-Glo assay in the same wells.
Tox21 Assay Protocol Summary:
NFkB-bla ME-180 cells were dispensed at 2,000 cells/6 uL of assay medium per well into black wall/clear-bottom 1536-well plates using a Multidrop Combi (ThermoFisher Scientific, Waltham, MA) dispenser. After the assay plates were incubated at 37 C and 5% CO2 for an overnight, 23 nL of compounds dissolved in DMSO, positive controls or DMSO only was transferred to the assay plate by a Pintool station (Kalypsys, San Diego, CA). The assay plates were incubated at 37 C and 5% CO2 for 5 hr. One uL of LiveBLAzer B/G FRET substrate (Life Technologies) was added using a Flying Reagent Dispenser (Aurora Discovery, San Diego, CA) and the plates were incubated at room temperature for 1.5 hr. Fluorescence intensity (405 nm excitation, 460 nm and 530 nm emissions) was measured using an Envision plate reader (PerkinElmer, Shelton, CT). For cytotoxicity, 3 ul/well of CellTiter-Glo reagent was added into the assay plates using an FRD. After 30 min incubation at room temperature, the luminescence intensity was measured using a ViewLux plate reader (PerkinElmer).
Take `Nc1ccc(S(=O)(=O)O)cc1`: the compound was classed as inactive.

Turning to `c1cc[c]([Bi]([c]2ccccc2)[c]2ccccc2)cc1`, the result was inactive.

Turning to `CC(CCO)CCc1ccccc1` (stereo not given), the result was inactive.

Consider `CCCCCCCCCCCC[N+](C)(C)CCCS(=O)(=O)[O-]`, for which the compound was called inactive.

For the compound `CCCC(=O)O[C@]1(C(=O)COC(=O)CC)CC[C@H]2[C@@H]3CCC4=CC(=O)CC[C@]4(C)[C@H]3[C@@H](O)C[C@@]21C`, the result was inactive.

With `O=C(CCCCCCC(=O)Nc1ccccc1)NO`, the compound was classed as inactive.

Turning to `Cc1oncc1C(=O)Nc1ccc(C(F)(F)F)cc1`, the call was inactive.

As for `CCNC(=O)N1CCN(CCCC(c2ccc(F)cc2)c2ccc(F)cc2)CC1`, the compound was classed as inactive.

With `N#C/C(=C1\SCC(c2ccccc2Cl)S1)n1ccnc1` (stereo not given), the compound was classed as inactive.

`CCCCCCCC/C=C\CCCCCCCC(=O)OC`: the result was inactive.

`CC(=N\O)/C(C)=N/O`: the outcome was inactive.

Regarding `COCc1c(C(C)C)nc(C(C)C)c(/C=C/[C@@H](O)C[C@@H](O)CC(=O)O)c1-c1ccc(F)cc1`, the compound was classed as inactive.

On to `O=[N+]([O-])c1cccc(S(=O)(=O)NCCNS(=O)(=O)c2cccc([N+](=O)[O-])c2)c1`, for which the compound was classed as inactive.

In the case of `CCN(Cc1cccc(S(=O)(=O)O)c1)c1ccc(C(=C2C=CC(=[N+](CC)Cc3cccc(S(=O)(=O)[O-])c3)C=C2)c2ccccc2)cc1`, the compound was classed as inactive.

Turning to `CO[C@H]1O[C@H](CO)[C@@H](O)[C@H](O)[C@H]1O`, the compound was classed as inactive.

For the compound `Cc1oc(C)c(C(=O)Nc2ccccc2)c1C`, the result was inactive.

For `O=C(CCCCCCCCC#CI)Oc1ccccc1`, the compound was called inactive.

As to `NC(=O)Nc1ccc(Cl)cc1`, the compound was classed as inactive.

Take `Fc1ccccc1[C@@H](F)COC1CCC(Nc2ncnc3[nH]ncc23)CC1` (stereo not given in full): the outcome was inactive.

Turning to `CN1C(=O)CC(C)(c2ccccc2)C1=O` (stereo not given), the call was inactive.

Take `COCCOC`: the compound was classed as inactive.

For `Cc1cc(O)c(C(C)C)cc1Cl`, the result was inactive.

In the case of `C1COCO1`, the compound was called inactive.

With `O=C(O)c1snc(Cl)c1Cl`, the outcome was inactive.

Turning to `C(=C\c1ccccc1)/CN1CCN(C(c2ccccc2)c2ccccc2)CC1`, the call was inactive.

As for `CC1CC(O)CC(C)(C)C1` (stereo not given), the call was inactive.

Take `CCOC(=O)C(C)Oc1ccc(Oc2nc3ccc(Cl)cc3o2)cc1` (stereo not given): the result was inactive.

As for `CCOC(=O)/C=C/C(=O)O`, the outcome was inactive.

For `CCCCC(=O)O[C@]1(C(=O)CO)CC[C@H]2[C@@H]3CCC4=CC(=O)CC[C@]4(C)[C@H]3[C@@H](O)C[C@@]21C`, the compound was classed as inactive.

As to `O=C(N[C@@H](c1ccccc1)[C@@H]1CCCCN1)c1cccc(C(F)(F)F)c1Cl`, the result was inactive.

As for `COc1cc2c(N3CCN(C(=O)Nc4ccc(OC(C)C)cc4)CC3)ncnc2cc1OCCCN1CCCCC1`, the compound was classed as inactive.

Take `COC(=O)c1cc(S(N)(=O)=O)ccc1OC`: the compound was classed as inactive.

Consider `CCCCCCCCSCCO`, for which the outcome was inactive.

For `COc1cc2c(cc1OC)-c1cc(=Nc3c(C)cc(C)cc3C)n(C)c(=O)n1CC2`, the compound was classed as inactive.

Regarding `CCC(C(=O)OCCOCCN(CC)CC)c1ccccc1` (stereo not given), the compound was called inactive.

In the case of `N#C/C(=C1/SC[C@@H](c2ccc(Cl)cc2Cl)S1)n1ccnc1`, the compound was classed as inactive.

As to `CN(C)CCOC1=Cc2ccccc2Sc2ccc(Cl)cc21`, the compound was called inactive.

Regarding `C/C=C(\C)C(=O)OCCC(C)CCC=C(C)C` (stereo not given), the result was inactive.

Regarding `CC1CN(c2cc3c(cc2F)c(=O)c(C(=O)O)cn3-c2ccc(F)cc2F)CCN1` (stereo not given), the activity, negative = cytotoxic is 3.41% [at 6.95 µM].

As to `Cc1occc1C(=O)Nc1ccc(C(=O)N2CCC(F)(F)/C(=C\C(=O)N3CCC(N4CCCCC4)CC3)c3ccccc32)cc1`, the outcome was inactive.

The values above are taken from PubChem BioAssay (Tox21).
